# Source: PubChem BioAssay
# Calls of active or inactive are those of the source. How the calls were made is not given here.
# Assay: inhibition of Brca1/Bard1 split-luciferase complementation, confirmation, counter-screen for Mdm2/MdmX interaction inhibitor project, luminescence, single concentration (AID 504668)
# Settings: Brca1/Bard1 bimolecular luciferase complementation counterscreen, at 8 µM, stronger effect = higher value
row,Structure (SMILES),inhibition
1,CCOc1cc(/C=C2/NC(=O)N(CC(=O)Nc3cccc(C)c3)C2=O)ccc1OC,32.2% (active)
2,C=CCn1c(SCC(=O)Nc2ccc(F)cc2F)nc2c([nH]c3ccccc32)c1=O,26.8% (active)
3,CCCC(=O)NC(c1ccc(OC)c(OC)c1)c1cc(Cl)c2cccnc2c1O (stereo not given),27.9% (active)
4,O=C(Nc1nc(-c2ccccn2)cs1)c1ccccc1-n1cnnn1,29.6% (active)
5,CCN(CC)C(=O)C1CCCc2c1[nH]c1ccc(Cl)cc21 (stereo not given),34.6% (active)
6,CC1CCN(S(=O)(=O)c2ccc(C(=O)Nc3nnc(-c4ccco4)o3)cc2)CC1,34.2% (active)
7,CN(C)C1CCN(Cc2cc(COCc3ccccc3)c3cccnc3c2O)C1 (stereo not given),32.8% (active)
8,CC(C)c1cccc(O)c(=O)c1,27.6% (active)
9,COc1ccccc1NCC(=O)N/N=C/c1c(O)ccc2ccccc12,24.6% (active)
10,OC(CNCc1ccc(-c2ccccc2)cc1)c1ccccc1 (stereo not given),26.9% (active)
11,CC1CCN(CCCNC(=O)c2ccc3c(Cl)c4c(nc3c2)CCCC4)CC1,30.3% (active)
12,Cn1nnnc1Sc1ncnc2scc(-c3ccccc3Br)c12,25% (active)
13,COc1ccc(-c2oc3cc(OC)c(O)c(OC)c3c(=O)c2OC)cc1O,28.4% (active)
14,Cc1cc(NC(=O)/C=C/C(=O)N(c2ccccc2C)C(C(=O)NC2CCCC2)c2ccc(F)cc2)no1 (stereo not given),28.7% (active)
15,O=C(N/N=C(\c1ccccc1)c1cccnc1)c1cccc(F)c1,33.2% (active)
16,CCc1nc(Nc2ccncc2)c2oc3ccccc3c2n1,31.6% (active)
17,OC(c1cc(C(F)(F)F)nc2c(C(F)(F)F)cccc12)C1CCCCN1 (stereo not given),35.8% (active)
18,CC[N+]1=C(C)C(C)(C)c2cc(C)ccc21,28.2% (active)
19,O=C(COc1ccc(F)cc1Cl)Nc1nc(-c2ccccn2)cs1,33.8% (active)
20,CCN1CCN(CCCNC(=O)c2ccc(/C=C3/Sc4ccccc4N(Cc4ccccc4F)C3=O)cc2)CC1,24.1% (active)

row,Structure (SMILES),inhibition
1,NC(=O)c1sc2nc3c(c(-c4ccco4)c2c1N)CCC3,24.9% (active)
2,O=C(CCS(=O)(=O)c1ccc(Cl)cc1)Nc1nc(-c2ccncc2)cs1,25.6% (active)
3,O=C(/C=C/c1c(F)cccc1Cl)c1ccc(O)cc1,32.3% (active)
4,COc1ccc(O)c(/C=N/NC(=O)c2ccc(OCc3cccc(Br)c3)cc2)c1,32.8% (active)
5,CCCCSc1nc(C)cc(SCC(=O)N/N=C/c2cccc(OC)c2O)n1,34.4% (active)
6,CC1CCN(Cc2c(C(=O)N/N=C/c3ccccc3O)nnn2-c2nonc2N)CC1,32.5% (active)
7,O=C(CCCN1C(=O)/C(=C\c2ccco2)SC1=S)Nc1cccc2ccccc12,28.5% (active)
8,O=[N+]([O-])c1ccccc1C1Nc2cccc3cccc(c23)N1,26.9% (active)
9,CCn1c(C)cc(C(=O)CN2C(=O)c3ccccc3S2(=O)=O)c1C,23.2% (active)
10,Cc1cccc(NC(=S)N(CCCN2CCCC2)Cc2cccn2Cc2ccc(Cl)cc2)c1,23.4% (active)
11,COC(=O)[C@@]1(Cc2ccccc2)[C@H]2C(=O)N(Cc3ccccc3)C(=O)[C@H]2[C@H]2CN=C(SCc3ccc(C#N)cc3)N21,28.4% (active)
12,N=c1n(CCO)c2ccccc2n1CCOc1ccc(Cl)cc1Cl,25.4% (active)
13,COc1cc([C@@H]2c3cc4c(cc3[C@@H](O[C@@H]3O[C@@H]5CO[C@@H](C)O[C@H]5[C@H](O)[C@H]3O)[C@H]3COC(=O)[C@H]23)OCO4)cc(OC)c1O,31.6% (active)
14,CC(C)C(=O)NC(c1ccco1)c1ccc2cccnc2c1O (stereo not given),24% (active)
15,CCCOc1ccc(/C=N/Nc2cc(N3CCOCC3)ncn2)c(O)c1,23.7% (active)
16,Cc1ccc(C)c(NC(=S)NC(NC(=O)/C=C/c2ccccc2)C(Cl)(Cl)Cl)c1 (stereo not given),31.4% (active)
17,O=[N+]([O-])c1ccc(N=Nc2ccc(O)cc2O)cc1,29.5% (active)
18,Cc1nnsc1C(=O)N/N=C/c1ccc2ccccc2c1O,30.1% (active)
19,CCC(=O)NC(c1cccs1)c1ccc2cccnc2c1O (stereo not given),23.3% (active)
20,Cc1ccc(CNC(=O)c2ccc3c(=O)c(O)c(-c4ccc(C)cc4)[nH]c3c2)cc1,29% (active)
